{"source": "PubChem BioAssay AID800", "about": "(PCMD, 2007)", "note": "Screen size: about 220,000 compounds; about 650 (0.3%) were called active. The list comes from a sample in which actives are over-represented; it also holds similar structures and randomly drawn compounds. Unmarked numbers belong to inactive results. Rule as the data show it: active = inhibition above about 40%; inactive = the rest."}
{"biological_target": "Coagulation factor XII (Homo sapiens) (UniProt P00748)", "sequence (P00748 20-372 limits assumed)": "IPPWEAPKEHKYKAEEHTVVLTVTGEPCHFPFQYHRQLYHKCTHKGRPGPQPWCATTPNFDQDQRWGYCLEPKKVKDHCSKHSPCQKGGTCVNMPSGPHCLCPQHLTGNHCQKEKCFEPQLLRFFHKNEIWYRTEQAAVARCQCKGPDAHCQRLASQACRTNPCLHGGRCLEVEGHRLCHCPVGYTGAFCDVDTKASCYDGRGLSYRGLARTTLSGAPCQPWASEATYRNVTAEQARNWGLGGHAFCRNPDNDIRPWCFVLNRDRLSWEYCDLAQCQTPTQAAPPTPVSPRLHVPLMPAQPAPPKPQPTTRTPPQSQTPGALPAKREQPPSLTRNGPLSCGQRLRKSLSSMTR", "sequence (P00748 373-615 limits assumed)": "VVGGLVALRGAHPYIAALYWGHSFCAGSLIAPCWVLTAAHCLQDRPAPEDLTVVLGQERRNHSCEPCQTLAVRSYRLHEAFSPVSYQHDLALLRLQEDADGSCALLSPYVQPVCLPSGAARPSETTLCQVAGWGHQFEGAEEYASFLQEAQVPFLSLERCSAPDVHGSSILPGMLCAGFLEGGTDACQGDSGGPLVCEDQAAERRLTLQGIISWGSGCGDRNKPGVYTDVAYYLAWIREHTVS", "assay": "human FXIIa protease inhibitors, primary screen, biochemical, 1536-well (AID 800);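 also: 0% = enzyme with no compound and 100% = blank without enzyme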", "details": "purified FXIIa, Boc-QGR-AMC fluorogenic substrate, 2 h; at 5 µM; hits give high values"}
{"smiles": "O=C(CN1C(=O)NC2(CCCCCC2)C1=O)NC1CC1", "inhibition": "0.9%"}
{"smiles": "COCCCn1c(-c2cccs2)nc2nc3ccccc3nc21", "inhibition": "-19.8%"}
{"smiles": "CCCc1c(C(=O)Nc2ccc(F)cc2)cnn1-c1ccccc1", "inhibition": "-0.53%"}
{"smiles": "CN(c1ccccn1)c1ncnc2[nH]ncc12", "inhibition": "3.53%"}
{"smiles": "Cc1onc(-c2ccc(Cl)cc2)c1-c1ccnn1S(=O)(=O)c1ccc(Cl)cc1", "inhibition": "3.87%"}
{"smiles": "O=C(NN1C(=O)C2CCCCC2C1=O)c1ccco1", "note": "(configuration not stated)", "inhibition": "5.14%"}
{"smiles": "Cc1cc(C)cc(OCC(=O)O/N=C(\\N)Cc2ccc([N+](=O)[O-])cc2)c1", "inhibition": "0.85%"}
{"smiles": "C#CCOCCOCCOCCNc1nc(N2CCN(C(=O)[C@H](CCC(=O)O)n3cc(C(N)CO)nn3)CC2)nc(N2CCN(C(=O)[C@H](CCCCN)n3cc(C(N)CC(C)C)nn3)CC2)n1", "note": "(some centres not stated)", "inhibition": "5.53%"}
{"smiles": "Nc1nnn(CC(=O)N/N=C/c2ccc(O)cc2)n1", "inhibition": "16.2%"}
{"smiles": "COC(=O)c1ccc(Oc2nc(Nc3ccc(F)cc3)nc(N3CCCC3)n2)cc1", "inhibition": "-2.89%"}
{"smiles": "COC(=O)CCCC1=CC2=CC(=O)C(C)(OC(=O)c3cccs3)C(=O)C2=CN1CC(C)C", "note": "(configuration not stated)", "inhibition": "7.73%"}
{"smiles": "Nc1ccccc1Sc1cc(Cl)nnc1Cl", "inhibition": "12.7%"}
{"smiles": "COc1ccccc1C1CCN(C(=S)Nc2ccc(Br)cc2)CC1", "inhibition": "3.05%"}
{"smiles": "COc1ccc(CCNC(=O)CCn2c(=O)oc3ccccc32)cc1OC", "inhibition": "7.51%"}
{"smiles": "Cc1ccc(S(=O)(=O)N2CCN(C(=O)COC(=O)c3c(C)noc3C)CC2)c(C)c1", "inhibition": "7.88%"}
{"smiles": "CCC1SC(CC)C(=O)N(CC(=O)NC2CCCCC2)C1=O", "note": "(configuration not stated)", "inhibition": "101% (active)"}
{"smiles": "Cc1ccc(C2=C/C(=C\\c3cccnc3)C(=O)O2)cc1", "inhibition": "10.9%"}
{"smiles": "CCOC(=O)c1cc(C)nc(S(C)(=O)=O)c1C#N", "inhibition": "2.84%"}
{"smiles": "COc1ccc(SCCN2CCN(CC(C)C)CCC2=O)cc1", "inhibition": "7.64%"}
{"smiles": "O=C(O)C(F)(F)C(NCc1ccccc1)c1ccccc1", "note": "(configuration not stated)", "inhibition": "18.5%"}
{"smiles": "O=C1NNC(c2ccccc2)=N/C1=C\\c1ccc(Cl)cc1", "inhibition": "0.78%"}
{"smiles": "CCN(CC)CCC(c1ccc2c(c1)OCO2)c1c(OC)cc(OC)c2c(-c3ccccc3)cc(=O)oc12", "note": "(configuration not stated)", "inhibition": "8.45%"}
{"smiles": "CCOC(=O)COc1nc(C)cc(C(F)(F)F)c1C#N", "inhibition": "-0.55%"}
{"smiles": "Cc1nn2c(NCCN(C)C)c3c(nc2c1-c1ccccc1)CCC3", "inhibition": "10.3%"}
{"smiles": "CCOC(=O)c1cn(CC)c2cc(F)c(F)cc2c1=O", "inhibition": "4.45%"}
{"smiles": "Cc1cc(NC(=O)c2cccc(N3C(=O)CCC3=O)c2)no1", "inhibition": "16.7%"}
{"smiles": "CNC(=O)c1cccc2nc3ccccc3nc12", "inhibition": "6.68%"}
